Calls of active or inactive are those of the source.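 The calls were made as follows, unless noted: active = compound raises GLP1 secretion from the human gut endocrine cells, with no numeric limit stated; inactive = the rest.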

A short description of experiment [1]: stimulators of nuclear beta-catenin in C2C12, primary screen, imaging, WNT3A-conditioned medium, mouse C2C12, NPC library (AID 1117326; in the data active = nuclear beta-catenin stimulation mostly above about 4.2%, no sharp cut-off; inactive = mostly below about 10%; also: reference of the scale not given here). To be noted: stronger effect = higher value.
Experiment [2] in a line: stimulators of insulin release from INS-1E, primary screen, cell-based, 5 mM glucose, NPC library (AID 1117329;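 active = compound raises insulin release from rat beta cells at 5 mM glucose, no numeric limit stated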; also: reference of the scale not given here). To be noted: rat INS-1E insulin secretion, at 10 µM, stronger effect = higher value.
Experiment [3] can be described thus: growth inhibition of GSK3B-pretreated HCT116 cells – cell-based, CellTiter-Glo, 0.2 to 20 µM (AID 1117336;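 active = compounds lowering colon cancer cell viability after pretreatment blocking the GSK3B kinase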). The settings on record: HCT116 viability after GSK3B inhibitor, at 20 µM, stronger effect = higher value. (ATP-based viability assays read luminescence as a measure of living cells.)
A short description of experiment [4]: inhibition of endothelial tube formation, primary screen, imaging, VEGF stimulated, CD31 staining, tube area, NPC library (AID 1117340;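 active = compound that reduces growth-factor-driven endothelial tube area in a mixed cell culture, no cutoff stated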). To be noted: VEGF-stimulated ADSC/ECFC co-culture, at 10 µM, stronger effect = higher value.
The nature of experiment [5]: glucagon-like peptide 1 release enhancers, primary assay, NCI-H716 cell line, NPC library (AID 1117341). Also: reference of the scale not given here. The settings on record: NCI-H716 cells, at 10 µM, stronger effect = higher value.
Experiment [6] in a line: HCT116 colon cancer cell growth inhibition, primary screen, CellTiter-Glo luminescence, NPC library (AID 1117342;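 active = compounds that lower survival of HCT116 colon cancer cells in the luminescence readout, no numeric limit stated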). The settings on record: at 20 µM (top of the series).
Experiment [7] is described as follows: CellTiter-Glo luminescent readout of SW480 viability loss, NPC library primary (AID 1117343;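 active = compounds that lower viability of the colon cancer cells in the luminescence readout, with no numeric limit stated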). To be noted: CellTiter-Glo luminescence; at 20 µM (top of the series).
Experiment [8] can be described thus: decreased DLD-1 cellular survival, CellTiter-Glo luminescent readout, NPC compound collection, primary HTS (AID 1117346;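 active = compounds that lower survival of DLD-1 colon cancer cells in the luminescence readout, no cutoff given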). The settings on record: DLD-1 viability, CellTiter-Glo luminescence; at 20 µM (top of the series).

In the case of `Cc1cccc(N(C)C(=S)Oc2ccc3c(c2)CCC3)c1`, the nuclear beta-catenin stimulation in experiment [1] (at 10 µM) is 0% (inactive); in experiment [1] (stimulation, at 2 µM), -1.8%. Further, in experiment [2], the insulin secretion stimulation was 3.9% (inactive). Besides, the viability decrease in experiment [3] is 33.9% (inactive). Moreover, in experiment [4], the tube area decrease is -13.8% (inactive). In experiment [5], the GLP1 secretion stimulation is -4.7% (inactive). In experiment [6], the inhibition of viability is 55.5% (active). The viability decrease (inhibition) is 42.6% (inactive) in experiment [7] and 55.5% (active) in experiment [8].
For `C/C(=C1\CCOC(=O)S1)N(C=O)Cc1cnc(C)nc1N`, the nuclear beta-catenin stimulation in experiment [1] (at 10 µM) was -0.3% (inactive); in experiment [1] (stimulation, at 2 µM), 0.1%. The insulin secretion stimulation in experiment [2] is 4.7% (inactive). Also, the viability decrease in experiment [3] is -6.1% (inactive). Further, the tube area decrease in experiment [4] is -16.6% (inactive). Further, the GLP1 secretion stimulation in experiment [5] was 8.1% (inactive). Also, the inhibition of viability in experiment [6] is 19.8% (inactive). The results for the viability decrease (inhibition) in experiment [7] and in experiment [8] were 3.7% (inactive) and 1.5% (inactive), respectively.
`Cc1ccc(S(=O)(=O)NC(=O)NC2CCCC2)cc1`: the nuclear beta-catenin stimulation was 0.2% (inactive) in experiment [1] (at 10 µM) and 0.6% in experiment [1] (stimulation, at 2 µM). The insulin secretion stimulation in experiment [2] was 15.2% (inactive). The viability decrease in experiment [3] was -1.25% (inactive). Moreover, the tube area decrease in experiment [4] is -10.7% (inactive). In experiment [5], the GLP1 secretion stimulation is -0.4% (inactive). Moreover, the inhibition of viability in experiment [6] was -18.5% (inactive). Moreover, the viability decrease (inhibition) in experiment [7] was 44.9% (inactive); in experiment [8], 9.95% (inactive).
For the compound `O=C(Nc1ncc([N+](=O)[O-])s1)c1cccs1`, the nuclear beta-catenin stimulation in experiment [1] (at 10 µM) is -2.8% (inactive); in experiment [1] (stimulation, at 2 µM), -1.2%. For the same compound, the insulin secretion stimulation in experiment [2] is -0.4% (inactive). In experiment [3], the viability decrease was 45.8% (inactive). The tube area decrease in experiment [4] is 46.3% (active). In addition, the GLP1 secretion stimulation in experiment [5] is -0.9% (inactive). Besides, the inhibition of viability in experiment [6] was 41.2% (inactive). The values for the viability decrease (inhibition) in experiment [7] and in experiment [8] were 43.6% (inactive) and 67.5% (active), respectively.
With `Cc1c(C)n(Cc2ccccc2)c2ccc(C(=O)OCCN(C)C)cc12`, the nuclear beta-catenin stimulation in experiment [1] (at 10 µM) is 12.1% (inactive); in experiment [1] (stimulation, at 2 µM) it was -0.2%. Also, the insulin secretion stimulation in experiment [2] is 79.2% (active). In addition, in experiment [3], the viability decrease was 90.9% (active). In addition, in experiment [4], the tube area decrease was 29.5% (inactive). Also, the GLP1 secretion stimulation in experiment [5] is 10.7% (inactive). In addition, in experiment [6], the inhibition of viability is 98.9% (active). Further, the viability decrease (inhibition) was 88.7% (active) in experiment [7] and 95% (active) in experiment [8].
Take `O=C(/C=C/c1ccccc1)OCc1ccccc1`: the nuclear beta-catenin stimulation in experiment [1] (at 10 µM) was 1.3% (inactive); in experiment [1] (stimulation, at 2 µM), 0.1%. Besides, the insulin secretion stimulation in experiment [2] was -0.1% (inactive). Also, the viability decrease in experiment [3] is -14.9% (inactive). For the same compound, in experiment [4], the tube area decrease was 3% (inactive). Besides, the GLP1 secretion stimulation in experiment [5] is -1.3% (inactive). Moreover, the inhibition of viability in experiment [6] is 5.05% (inactive). Further, the viability decrease (inhibition) was 19.3% (inactive) in experiment [7] and 7.4% (inactive) in experiment [8].
With `C=CCN1C(=O)C(CC(C)C)NC1=S` (stereo unspecified), the nuclear beta-catenin stimulation was 0% (inactive) in experiment [1] (at 10 µM) and 0.3% in experiment [1] (stimulation, at 2 µM). In addition, the insulin secretion stimulation in experiment [2] is -1.4% (inactive). The viability decrease in experiment [3] was -1.7% (inactive). In experiment [4], the tube area decrease was -6.4% (inactive). Further, in experiment [5], the GLP1 secretion stimulation is -4% (inactive). Further, the inhibition of viability in experiment [6] is -4.1% (inactive). Besides, the figures for the viability decrease (inhibition) in experiment [7] and in experiment [8] were 2.8% (active) and -17.7% (inactive), respectively.
`CCCCNc1ccc(C(=O)OCCN(CC)CC)cc1`: the nuclear beta-catenin stimulation is 4% (inactive) in experiment [1] (at 10 µM) and 1.7% in experiment [1] (stimulation, at 2 µM). Moreover, the insulin secretion stimulation in experiment [2] was 7.25% (inactive). Moreover, the viability decrease in experiment [3] is 50.2% (active). Moreover, the tube area decrease in experiment [4] is 19.5% (inactive). Also, in experiment [5], the GLP1 secretion stimulation was 3.7% (inactive). Further, the inhibition of viability in experiment [6] was 81.8% (active). For the same compound, the viability decrease (inhibition) in experiment [7] was 60.6% (active); in experiment [8], 88.7% (active).
Turning to `CC1c2ccccc2CN1NC(=O)c1ccc(Cl)c(S(N)(=O)=O)c1` (stereo unspecified), the nuclear beta-catenin stimulation in experiment [1] (at 10 µM) is 1.2% (inactive); in experiment [1] (stimulation, at 2 µM), 4.6%. The insulin secretion stimulation in experiment [2] was 1.65% (inactive). In experiment [3], the viability decrease is 26.4% (inactive). Further, in experiment [4], the tube area decrease was -9.7% (inactive). The GLP1 secretion stimulation in experiment [5] was -1.8% (inactive). For the same compound, the inhibition of viability in experiment [6] is 1.4% (inactive). The viability decrease (inhibition) in experiment [7] is -21.1% (active); in experiment [8] it was -10.8% (inactive).
Consider `CO[C@@H]1[C@@H](OC)[C@H](C)[C@@](O)(CC(=O)O)O[C@H]1[C@H](C)[C@H]1O[C@@]2(CC[C@@](C)([C@H]3CC[C@@](C)([C@@H]4O[C@@H]([C@H]5O[C@](C)(O)[C@H](C)C[C@@H]5C)C[C@@H]4OC4C[C@H](OC)[C@@H](OC)[C@H](C)O4)O3)O2)C[C@H](O)[C@H]1C` (stereo partly specified), for which the nuclear beta-catenin stimulation was -1.1% (inactive) in experiment [1] (at 10 µM) and 10.6% in experiment [1] (stimulation, at 2 µM). Also, the insulin secretion stimulation in experiment [2] was 5.4% (inactive). Besides, the viability decrease in experiment [3] is 79.8% (active). Moreover, the tube area decrease in experiment [4] is 111% (active). Besides, the GLP1 secretion stimulation in experiment [5] is 15% (inactive). Moreover, the inhibition of viability in experiment [6] is 66.7% (active). In addition, the results for the viability decrease (inhibition) in experiment [7] and in experiment [8] were 128% (active) and 96.7% (active), respectively.
For the compound `COc1cc([C@@H]2c3cc4c(cc3[C@@H](O[C@@H]3O[C@@H]5CO[C@@H](C)O[C@@H]5[C@H](O)[C@@H]3O)[C@H]3COC(=O)[C@H]23)OCO4)cc(OC)c1O`, the nuclear beta-catenin stimulation was 44.6% (active) in experiment [1] (at 10 µM) and 18.8% in experiment [1] (stimulation, at 2 µM). Further, the insulin secretion stimulation in experiment [2] is 1.2% (inactive). The viability decrease in experiment [3] was 21.9% (inactive). The tube area decrease in experiment [4] is 104% (active). The GLP1 secretion stimulation in experiment [5] is 0.6% (inactive). Also, the inhibition of viability in experiment [6] was 53.9% (active). Further, the viability decrease (inhibition) in experiment [7] was 73.1% (active); in experiment [8] it was 49.6% (inactive).
On to `CCCCCCCCCCCCCCCCCCO`, for which the nuclear beta-catenin stimulation in experiment [1] (at 10 µM) is 0.4% (inactive); in experiment [1] (stimulation, at 2 µM), -0.4%. The insulin secretion stimulation in experiment [2] is -1.7% (inactive). Moreover, in experiment [3], the viability decrease was -15.2% (inactive). Besides, the tube area decrease in experiment [4] was -3.6% (inactive). Moreover, in experiment [5], the GLP1 secretion stimulation was 1.9% (inactive). For the same compound, the inhibition of viability in experiment [6] was -11.1% (inactive). Further, the values for the viability decrease (inhibition) in experiment [7] and in experiment [8] were 0.9% (inactive) and -5.65% (inactive), respectively.
Take `CC[N+]1(CC)CCC(=C(c2ccccc2)c2ccccc2)C1C` (stereo unspecified): the nuclear beta-catenin stimulation in experiment [1] (at 10 µM) was -1.3% (inactive); in experiment [1] (stimulation, at 2 µM), -2.2%. The insulin secretion stimulation in experiment [2] was 1.7% (inactive). The viability decrease in experiment [3] is -4.6% (inactive). For the same compound, the tube area decrease in experiment [4] was -9.4% (inactive). Moreover, in experiment [5], the GLP1 secretion stimulation is 3.8% (inactive). In addition, in experiment [6], the inhibition of viability was 22.7% (inactive). Besides, the viability decrease (inhibition) is 1.6% (inactive) in experiment [7] and 34.6% (inactive) in experiment [8].
Regarding `N[C@H](C(=O)O)[C@@H](O)c1ccc(O)c(O)c1`, the nuclear beta-catenin stimulation in experiment [1] (at 10 µM) was 0.1% (inactive); in experiment [1] (stimulation, at 2 µM), 0%. Also, in experiment [2], the insulin secretion stimulation is 11.2% (inactive). For the same compound, the viability decrease in experiment [3] was 31.7% (inactive). Besides, the tube area decrease in experiment [4] was 1.4% (inactive). In addition, the GLP1 secretion stimulation in experiment [5] was -4.8% (inactive). Further, in experiment [6], the inhibition of viability was 6.7% (inactive). Besides, the viability decrease (inhibition) in experiment [7] is 21.5% (inactive); in experiment [8] it was 2.8% (inactive).

The values are drawn from PubChem BioAssay.
